Source: PubChem BioAssay
KCNQ2 pot = potentiators of rat KCNQ2 potassium channel; hit rate 0.54% among 310,000; CHO-K1 KCNQ2, FluxOR thallium flux fluorescence; active compounds read high; AID 2239, 2010; B-score at 10 µM;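 active means fluorescence ratio B-score at least 3 SD of library B-scores, with initial fluorescence B-score within 3 of them, cut at about 5.3 in these data; same plate scores as AID 2156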;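 further: B-score of peak minus minimum over baseline fluorescence ratio after K+ and Tl+ stimulus; positive B-score means potentiation of KCNQ2 with more thallium influx and brighter signal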
KCNQ2 block = rat KCNQ2 potassium channel inhibitors, primary screen, cell-based, CHO-K1, FluxOR thallium flux, B-score. Potassium voltage-gated channel subfamily KQT member 2 (Rattus norvegicus), O88943. 20 min; active compounds read low. B-score at 10 µM. hit rate 1.1% among 310,000. AID 2156, 2009;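 active means fluorescence ratio B-score at most minus 3 library SDs, with starting brightness B-score within 2 library SDs, cut at about -5.5 in these data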
Kir21 confirm = mouse Kir2.1 channel blockers, retest, confirmation, cell-based, FluxOR thallium flux, duplicate; hit rate 41% among 2,300; Tl flux remaining, % of negative control (active compounds read low), % at 10 µM; Kir2.1-expressing cells, FluxOR thallium flux fluorescence; active compounds read low; shares compounds with KCNQ2 pot;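 active means Primary-screen hit whose thallium flux fell at least 3 control SD below untreated wells in both duplicates, with normal baseline fluorescence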
HEK293 Tl flux = alters thallium flux in parental HEK293 cells, Kir2.1 counter-screen | shares compounds with KCNQ2 pot | FluxOR thallium flux fluorescence; 0% = unstimulated blank wells | FluxOR signal as % of negative control (100 = no effect), % at 10 µM | hit rate 19% among 2,300 | AID 2105;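 active means dye signal at least 3 control SD above or below untreated wells in both duplicates, raw fluorescence within 3, either direction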;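 further: percent is based on the flux ratio of peak minus minimum fluorescence over baseline F0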
CHO-K1 ctr = nonspecific thallium flux increase in parental CHO-K1, confirmation, counter-screen for KCNQ2 potentiator project, cell-based, FluxOR thallium flux, duplicate; shares compounds with KCNQ2 pot; parental CHO-K1 cells, FluxOR thallium flux fluorescence; zero = vehicle mean+3SD, 100% = vehicle-minus-blank window; activity increase over 3SD of controls, % at 10 µM; hit rate 43% among 1,200;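 active means signal rise of at least 3 SD above the untreated control mean, in both duplicate wells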;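 further: counter screen of KCNQ2 potentiator hits so any rise reflects channel-independent effects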
KCNQ1 sel pot = human KCNQ1 channel potentiation off-target, confirmation, selectivity assay for KCNQ2 potentiator project, cell-based, CHO, FluxOR thallium flux; hit rate 28% among 1,200; shares compounds with KCNQ2 pot; activation over 3SD threshold, % at 10 µM; CHO KCNQ1 stable, FluxOR thallium flux fluorescence; beyond 3SD, as % of vehicle-control signal;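 active means fluorescence ratio rise of at least 3 SD of vehicle wells above their mean, in both replicate wells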
KCNQ2 pot conf = rat KCNQ2 channel potentiators, confirmation, cell-based, CHO, FluxOR thallium flux, duplicate; CHO-KCNQ2 cells, FluxOR thallium flux fluorescence; shares compounds with KCNQ2 pot; hit rate 68% among 1,200; AID 2287, 2010; potentiation, less the hit threshold, % at 10 µM;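 active means fluorescence ratio rising 3 SD or more over the vehicle control mean in both replicates, plus primary screen hit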;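 further: peak minus minimum thallium fluorescence divided by baseline after K/Tl stimulus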
Kir2-1 sel = mouse Kir2.1 channel activation off-target, confirmation, selectivity assay for KCNQ2 potentiator project, cell-based, HEK293, FluxOR thallium flux; shares compounds with KCNQ2 pot; HEK293 Kir2.1, FluxOR thallium flux fluorescence; activity over 3SD threshold, % at 10 µM; hit rate 2% among 1,200; AID 2345, 2010;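 active means fluorescence ratio rise of at least 3 SD above the vehicle-control mean, seen in both replicates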
KCNQ2 W236L MoA = potentiators of retigabine-insensitive KCNQ2 W236L, mechanism study for KCNQ2 potentiator project, cell-based, rat KCNQ2 W236L, CHO, automated patch clamp; hit rate 10% among 940; current increase over 3SD of negative controls (%), active compounds read high, % at 25 µM; AID 2558, 2010; shares compounds with KCNQ2 pot; automated patch clamp current;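 active means current increase at least 3 SD of the untreated controls above them in both duplicate recordings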
Target sequence (O88943 whole entry W236L, looked up): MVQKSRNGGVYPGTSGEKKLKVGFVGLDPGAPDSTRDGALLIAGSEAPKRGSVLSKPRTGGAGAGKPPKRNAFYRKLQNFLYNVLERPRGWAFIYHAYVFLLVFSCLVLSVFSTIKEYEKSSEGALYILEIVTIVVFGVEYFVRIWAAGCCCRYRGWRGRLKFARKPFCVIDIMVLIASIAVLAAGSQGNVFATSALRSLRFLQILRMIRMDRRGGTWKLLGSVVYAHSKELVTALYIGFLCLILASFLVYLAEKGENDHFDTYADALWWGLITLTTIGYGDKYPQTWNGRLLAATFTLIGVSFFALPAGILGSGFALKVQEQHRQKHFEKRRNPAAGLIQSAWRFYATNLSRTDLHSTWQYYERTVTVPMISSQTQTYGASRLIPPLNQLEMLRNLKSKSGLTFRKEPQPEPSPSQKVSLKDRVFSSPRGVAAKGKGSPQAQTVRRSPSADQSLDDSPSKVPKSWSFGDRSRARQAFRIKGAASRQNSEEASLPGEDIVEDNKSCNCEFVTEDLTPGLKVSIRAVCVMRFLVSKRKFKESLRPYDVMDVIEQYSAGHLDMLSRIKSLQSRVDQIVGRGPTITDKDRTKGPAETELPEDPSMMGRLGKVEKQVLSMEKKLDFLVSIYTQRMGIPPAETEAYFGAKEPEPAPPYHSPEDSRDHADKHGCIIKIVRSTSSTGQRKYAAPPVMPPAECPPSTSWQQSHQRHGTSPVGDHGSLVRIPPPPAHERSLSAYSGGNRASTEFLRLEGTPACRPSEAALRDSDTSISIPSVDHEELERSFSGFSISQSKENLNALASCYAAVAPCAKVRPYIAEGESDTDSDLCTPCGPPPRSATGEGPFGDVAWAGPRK
Large screens that a line does not name were inactive (follow-up assays come after a bar, where shown). An excerpt weighted towards active compounds, which were near 1.6% of everything screened.

COc1ccc(C(=O)Nc2ccnc(-c3cccnc3)n2)cc1	KCNQ2 pot 5.34 | Kir21 confirm inactive | HEK293 Tl flux inactive | CHO-K1 ctr inactive | KCNQ1 sel pot inactive | KCNQ2 pot conf inactive | Kir2-1 sel inactive
CN(Cc1ccccc1)CC1CCCN(CCc2ccccc2F)C1 (configuration not stated)	none (no result: KCNQ2 pot)
CCn1c(SCC(=O)c2ccccc2)nc2ccccc2c1=O	none
COc1ccc(CNCC(O)(c2ccccc2)c2ccc(Cl)cc2)cc1 (configuration not stated)	KCNQ2 block -5.64 | Kir21 confirm 62.5% | HEK293 Tl flux inactive
CCn1cc(C2=NC(C)CO2)c2ccccc21 (configuration not stated)	none
COc1ccc(C(CCNCc2ccc(OC(C)C)cc2)c2ccccc2OC)cc1 (configuration not stated)	KCNQ2 block -6.5 | Kir21 confirm 29% | HEK293 Tl flux inactive
O=C(NCc1ccccc1)c1ccc(-c2ccccc2F)o1	none (no result: KCNQ2 pot)
CC1(C)Cc2c(C#N)c(NCc3ccco3)nc(-c3ccco3)c2CO1	none
CCC(NC(=S)NC1CCCCC1)c1ccc(C(C)C)cc1 (configuration not stated)	KCNQ2 pot 14 | Kir21 confirm inactive | HEK293 Tl flux inactive | CHO-K1 ctr 18 | KCNQ1 sel pot inactive | KCNQ2 pot conf 54 | Kir2-1 sel inactive | KCNQ2 W236L MoA inactive
CC(NC(=O)c1ccc(Br)s1)C1CCCO1 (configuration not stated)	none (no result: KCNQ2 pot)
CS(=O)(=O)c1ccc(Cl)c(NC(=O)COC(=O)c2c(Cl)cccc2Cl)c1	none (no result: KCNQ2 pot)
CCN(CC)c1ccc(NC(=S)NC(=O)c2ccco2)cc1	KCNQ2 pot 11 | Kir21 confirm inactive | HEK293 Tl flux 204% | CHO-K1 ctr inactive | KCNQ1 sel pot inactive | KCNQ2 pot conf 28 | Kir2-1 sel inactive | KCNQ2 W236L MoA inactive
C/C=C/c1ccc(OCC(O)CN(C)Cc2ccc(SC)cc2)c(OC)c1 (configuration not stated)	none (no result: KCNQ2 pot) | Kir21 confirm inactive | HEK293 Tl flux inactive
Cn1c(=O)c(C#N)c(-c2ccc(F)cc2)c2cc(C(=O)c3cc(Cl)cc(Cl)c3O)cnc21	none
Cc1ccccc1Nc1nc(N)nc(CSc2ccc(F)cc2)n1	none (no result: KCNQ2 pot)
CCC(NC(=S)NCc1ccc(F)cc1)c1ccccc1 (configuration not stated)	none | Kir21 confirm 57.5% | HEK293 Tl flux 62.5%
CC(C)(C)c1ccccc1OCCOCCNCc1ccccc1	none (no result: KCNQ2 pot)
Cc1ccc(S(=O)(=O)Cc2ccc(C(=O)N3CCN(c4cc(C)ccc4C)CC3)o2)cc1	none
O=C(CC(c1ccccc1)c1cc(Br)ccc1O)NCc1ccco1 (configuration not stated)	KCNQ2 pot 18 | CHO-K1 ctr inactive | KCNQ1 sel pot inactive | KCNQ2 pot conf 67 | Kir2-1 sel inactive | KCNQ2 W236L MoA inactive
CCOC(=O)CC(=O)CSc1nc(-c2cccnc2)cc(C)c1C#N	none (no result: KCNQ2 pot)
Cc1cccc(S(=O)(=O)N2CCCc3ccccc32)c1	none (no result: KCNQ2 pot) | Kir21 confirm inactive | HEK293 Tl flux inactive
COC(=O)c1ccc(COC(=O)c2ccc(N(C)C)cc2)cc1	none (no result: KCNQ2 pot)
CCc1ccccc1NC(=O)c1cc([N+](=O)[O-])ccc1N1CCOCC1	none
O=C(NC1CCCCCC1)c1ccc(Br)o1	none
C=CCc1ccc(OCC(O)CN2CCc3ccccc3C2)c(OC)c1 (configuration not stated)	none (no result: KCNQ2 pot) | Kir21 confirm 30.5% | HEK293 Tl flux inactive
Nc1nc(Nc2ccc(Cl)cc2)nc2ccccc12	none (no result: KCNQ2 pot) | Kir21 confirm inactive | HEK293 Tl flux 173.5%
O=c1oc2cc(O)ccc2c2c1CCCC2	none | Kir21 confirm inactive | HEK293 Tl flux inactive
O=[N+]([O-])c1cnc(Sc2ccncn2)s1	none (no result: KCNQ2 pot)
O=C(Nc1cccc2cccnc12)c1ccc(Br)cc1Br	none
CC1CN(C(=O)CCC(=O)NCCCN2CCN(Cc3ccccc3)CC2)c2cc(Cl)ccc2O1 (configuration not stated)	none (no result: KCNQ2 pot) | Kir21 confirm 61% | HEK293 Tl flux inactive
O=S(=O)(c1ccc(Cl)s1)N1CCN(CCc2ccccc2)CC1	none
CC(CC(=O)NCc1ccc(F)cc1)c1ccccc1 (configuration not stated)	none
c1cc2ccc3ccc(CN4CCOCC4)c4ccc(c1)c2c34	none
Brc1cccc(OCCCCn2cncn2)c1	none
CCOC(=O)c1c(-c2ccccc2)oc2ccc(O)c(CN3CCCC3)c12	none (no result: KCNQ2 pot) | Kir21 confirm 26% | HEK293 Tl flux inactive
O=C(Cc1ccccc1)NCCc1cccc(Cl)c1	KCNQ2 pot 11 | Kir21 confirm inactive | HEK293 Tl flux inactive | CHO-K1 ctr inactive | KCNQ1 sel pot inactive | KCNQ2 pot conf 23 | Kir2-1 sel inactive | KCNQ2 W236L MoA inactive
O=C(N/N=C/c1cccs1)c1cnccn1	none (no result: KCNQ2 pot)
O=C(c1cccs1)N1N=C(c2ccccc2)CC1c1ccc(O)cc1 (configuration not stated)	none
COc1ccc(NC(C)C(=O)Nc2ccc(C#N)cc2)cc1Cl (configuration not stated)	none (no result: KCNQ2 pot)
Cc1ccc(C(=O)O/N=C2\CC3CCC2(C)C3(C)C)cc1 (configuration not stated)	none (no result: KCNQ2 pot)
c1ccc(-c2nc(N3CCNCC3)nc3ccccc23)cc1	none (no result: KCNQ2 pot) | Kir21 confirm 50% | HEK293 Tl flux inactive
